Rows were chosen to be rich in hits. Some 10% of all compounds tested hit in one or more screens of this group.
NIH3T3 tox: Cytotoxic Profiling in NIH 3T3 Cell Line of Diverse Libraries Using Quantitative High-Throughput Screening. NIH 3T3 viability, CellTiter-Glo ATP luminescence, 48-72 h. Potency, µM (titrated, usually from 96.7 µM), usual class: inhibitors. 94,000 compounds, 4.3% hits. AID 1345082, 2018; note: nearly all actives have a fitted effect of over 55% in size
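Viability of NIH 3T3 cells after 48 or 72 hr compound treatment at 37 °C was assessed by CellTiter-Glo, with luminescence imaged following a 10 min room-temperature step.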
GPT2 inhibitor: Primary qHTS assay for inhibitors of Glutamate pyruvate transaminase 2 (GPT2); Alanine aminotransferase 2 (Homo sapiens), Q8TD30; Recombinant GPT2, coupled pyruvate oxidase/HRP Amplex Red fluorescence; Potency, µM (doses to about 57.7 µM), actives largely listed as inhibitors; 100,000 compounds, 0.25% hits; note: nearly all actives have a fitted effect of over 60% in size
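GPT2 10ng/uL, a-KG 250uM, L-Ala 2mM, HEPES pH7.5 + 0.0001% Tween; 30 min RT. Then Amplex mix (PO/HRP/ThPP), 30 min RT dark, fluorescence. AOA 50uM used as positive control.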
FLuc inh: Firefly luciferase inhibition profiling of diverse chemical library using quantitative high-throughput screening | Luciferin 4-monooxygenase (Photinus pyralis), P08659 | purified P. pyralis luciferase, luminescence, biochemical | Potency, µM (top dose mostly 115 µM), most hits filed as inhibitors | 76,000 compounds, 2.5% hits; note: nearly all actives have a fitted effect of over 65% in size
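Luminescence read by CCD imaging after purified firefly luciferase (10nM final) was added to substrate buffer holding 10uM D-luciferin and 10uM ATP, pH 7.5, pre-dosed with compound.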
NPR1 antag: Natriuretic polypeptide receptor (hNpr1) antagonism - Primary qHTS. HEK293 hNpr1 GloSensor cGMP, ANP-stimulated luminescence. Potency, µM (titrated, usually from 46.3 µM), most hits filed as inhibitors. Atrial natriuretic peptide receptor 1 (Homo sapiens), P16066. AID 1347048, 2019. 76,000 compounds, 1.6% hits; calls by dose curve; note: nearly all actives have a fitted effect of over 60% in size
Target sequence (P16066 whole entry, looked up): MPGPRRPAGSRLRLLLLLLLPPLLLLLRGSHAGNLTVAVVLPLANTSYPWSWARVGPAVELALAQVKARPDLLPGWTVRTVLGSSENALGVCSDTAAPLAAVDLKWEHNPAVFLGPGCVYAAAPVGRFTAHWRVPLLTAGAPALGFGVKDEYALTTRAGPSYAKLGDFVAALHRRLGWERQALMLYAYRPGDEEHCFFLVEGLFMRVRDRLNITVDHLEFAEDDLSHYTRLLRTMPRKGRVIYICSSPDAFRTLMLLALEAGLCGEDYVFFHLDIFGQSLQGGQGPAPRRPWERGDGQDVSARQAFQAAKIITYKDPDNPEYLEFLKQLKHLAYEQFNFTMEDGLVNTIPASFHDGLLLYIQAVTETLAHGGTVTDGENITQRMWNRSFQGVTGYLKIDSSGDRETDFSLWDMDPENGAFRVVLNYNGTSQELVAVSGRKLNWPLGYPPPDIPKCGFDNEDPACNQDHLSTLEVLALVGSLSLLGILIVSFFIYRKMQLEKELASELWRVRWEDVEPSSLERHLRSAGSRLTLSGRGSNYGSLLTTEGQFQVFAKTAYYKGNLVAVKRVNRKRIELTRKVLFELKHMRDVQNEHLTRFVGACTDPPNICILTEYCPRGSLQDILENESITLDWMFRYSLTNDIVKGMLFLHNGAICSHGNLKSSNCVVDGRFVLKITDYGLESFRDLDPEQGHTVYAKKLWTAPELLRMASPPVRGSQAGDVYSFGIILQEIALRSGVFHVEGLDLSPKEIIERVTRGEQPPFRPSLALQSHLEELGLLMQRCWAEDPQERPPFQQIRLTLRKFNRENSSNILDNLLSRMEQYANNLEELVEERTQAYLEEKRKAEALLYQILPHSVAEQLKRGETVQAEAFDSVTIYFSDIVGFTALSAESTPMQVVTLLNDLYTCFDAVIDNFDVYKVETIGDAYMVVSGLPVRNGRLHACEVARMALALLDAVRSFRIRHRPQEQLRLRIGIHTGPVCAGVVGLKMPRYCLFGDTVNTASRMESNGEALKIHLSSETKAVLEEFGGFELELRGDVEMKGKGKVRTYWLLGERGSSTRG
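Compound pre-incubated 30 min at room temperature on GloSensor-loaded HEK293 cells stably carrying hNpr1 and the pGS-40F cGMP biosensor. Stimulation uses hNppA at 0.1 nM final; luminescence is taken at baseline and 20 min post-agonist.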
HEK cytotox: Cytotoxic Profiling in HEK 293 Cell Line of Diverse Libraries Using Quantitative High-Throughput Screening | HEK 293 viability, ATP luminescence (CellTiter-Glo), 48-72 h | Potency, µM (doses to about 115 µM), most hits filed as inhibitors | 94,000 compounds, 6.6% hits | AID 1345083, 2018; note: nearly all actives have a fitted effect of over 60% in size
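ATP-coupled CellTiter-Glo luminescence served as viability read-out, recorded 10 min after reagent addition at room temperature. HEK 293 cells, 250 cells/well, had been incubated with pintool-transferred compound for 48 or 72 hr at 37 degree Celsius.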
A number is an active result; – = inactive; ? = inconclusive; · = no result given; [ ] = remark or other dose. Unless noted, calls come from the whole dose curve; as a rule, active = well fitted curve in the direction sought with a large enough effect; inconclusive = small, poorly fitted or top-dose-only effect, or another doubt; inactive = no such curve, though single readings can be large; an effect the other way counts as inactive or inconclusive.

SMILES	NIH3T3 tox	GPT2 inhibitor	FLuc inh	NPR1 antag	HEK cytotox
COc1cccc(C(=O)N2CCC(n3cc(-c4nc(-c5ccccc5)no4)nn3)CC2)c1	?	–	?	?	45µM
CCOc1ccc(NC(=O)CCC2CCCN(S(=O)(=O)c3ccc(F)cc3)C2)cc1 (centres undefined)	–	–	·	·	?
CC(=O)NCCNC(=O)[C@@H]1Cc2cn(Cc3cc(C)on3)c3cccc(c23)[C@H](CC(C)C)N1	–	–	–	–	?
CC1=C[C@@H](CO)[C@H](C(C)C)C[C@H]1Cc1nnc(-c2ccncc2)o1	–	–	–	–	100µM
O=C1CC2(CCN(C(=O)C3CCCN(C(=O)Nc4ccccc4)C3)CC2)Oc2ccccc2N1 (centres undefined)	?	–	·	·	32µM
Cc1ccc(OC2(C(=O)N(C)Cc3n[nH]c4c3CCCC4)CCNCC2)cc1	?	–	–	–	?
CC(C)c1nc(-c2ccc(OC3CCN(C(=O)Cc4ccccc4F)C3)cc2)no1 (centres undefined)	?	–	·	·	35.5µM
COc1ccccc1-c1cnc(NCc2ccccc2)c2c1CCO2	25.1µM	?	–	–	?
CCOC(=O)[C@@H]1CN(C(=O)OCC(C)C)[C@H]2c3ccc(OC)cc3O[C@@H]12	40µM	·	·	·	–
COc1ccc(C(=O)N2C[C@@H]3C[C@H](C2)c2c(NC(=O)Nc4ccccc4)ccc(=O)n2C3)cc1	–	–	–	–	10µM
COc1ccc(F)cc1-c1cccc(C(=O)NCCNC(=O)c2cccc(Cl)c2)c1	?	–	·	·	20µM
O=C(NCc1cccc(F)c1)C1(c2ccc(Cl)cc2)CCOCC1	–	·	·	·	?
O=C1CCN(C(=O)COc2ccccc2)CCCC(C(=O)NCc2ccccc2)CCN1 (centres undefined)	–	–	–	–	–
N#Cc1cccc(-c2c(C(=O)NCc3ccc(Cl)cc3)nc3sccn23)c1	35.5µM	–	·	·	?
O=C(NCCCc1ccccc1)c1cc2n(n1)CC(c1ccc3c(c1)OCO3)OC2 (centres undefined)	28µM	–	–	–	?
O=C(c1ccc2c(c1)OCO2)N1CCCC(n2cc(-c3nc(-c4ccccc4)no3)nn2)C1 (centres undefined)	?	–	?	11.2µM	?
COC(=O)[C@@H]1Cc2c([nH]c3ccccc23)[C@H]2C[C@H](NCCN3CCOCC3)C[C@@H](c3ccc(F)cc3)N21	25µM	–	–	–	20µM
Cc1ccc(-c2cc(N3CCCN(C(=O)c4ccccc4C)CC3)n[nH]2)cc1C	40µM	?	–	?	32µM
CC(=O)N1CCC(C2CCN(S(=O)(=O)c3ccc(Cl)cc3C)C2)CC1 (centres undefined)	–	–	–	–	?
COc1ccc(CN2CC(O)CN([S+](=O)([O-])c3ccc(F)cc3)CC2=O)cc1 (centres undefined)	–	·	·	·	?
O=C(Cc1ccccc1)N1C[C@@H](CO)[C@@H]2Oc3c(F)cccc3[C@@H]21	–	·	·	·	?
COc1ccccc1NC(=O)Cn1c(-c2ccc(Cl)cc2)nc(C)cc1=O	?	–	–	–	?
Cc1ccc(-c2cn3cc(C(=O)NCC4CC4)nc3s2)cc1	–	–	·	·	–
N#Cc1c(Oc2ccc(F)c(NC(=O)Cc3cccc(C(F)(F)F)c3)c2)ccc2nc(NC(=O)C3CC3)sc12	·	–	·	·	·
CCNc1ncnc2sc3c(c12)CCN(C(=O)NCCOC)C3	–	–	–	–	–
SMILES	NIH3T3 tox	GPT2 inhibitor	FLuc inh	NPR1 antag	HEK cytotox
C=CCn1cc2c3c(cccc31)[C@H](CC(C)C)N[C@H](C(=O)NCc1ccccc1)C2	?	–	–	–	?
COc1ccc(NC(=O)c2ccc3c(c2)C2(CCN(C)C2)CN3Cc2ccccc2)cc1 (centres undefined)	50.1µM	–	–	–	70.8µM
O=C(NCc1cccs1)c1cn2cc(-c3ccc(F)cc3)sc2n1	?	–	·	·	?
CN1c2cc(C(=O)Nc3ccc(Cl)c(F)c3)ccc2C(=O)N2CCCCC21 (centres undefined)	?	–	?	–	?
COC[C@@H]1CN(S(=O)(=O)c2ccc(C(C)C)cc2)C[C@H]1c1ccccn1	?	–	·	·	?
O=C(Nc1cccn2nc(C3CCC3)nc12)c1ccccn1	8.91µM	–	–	–	?
COc1ccc(Cn2c(=O)c(C(=O)NCc3ccc(F)cc3)nc3cccnc32)cc1	?	–	·	·	?
C[C@@H]1C(=O)O[C@H]2[C@H]1CC[C@@]1(C)Cc3sc(Nc4ccc(O)cc4)nc3[C@@H](C)[C@H]21	63.1µM	?	?	?	35.5µM
Cc1csc(NC(=O)c2nc3c(o2)CCN(Cc2cc(F)ccc2F)CC3)n1	?	–	28µM	–	?
O=S(=O)(Nc1cccn2nc(C3CC3)nc12)c1cccnc1	–	?	–	–	–
COc1cccc(CN2CCc3nc(C(=O)NCC4CC4)oc3CC2)c1	?	–	–	–	?
CCNC(=O)Nc1ccc(OCC(=O)NCc2ccc(N3CCOCC3)cc2)nc1	–	–	–	–	–
Cc1ccc(Cl)cc1NC(=O)Nc1cccc(-c2ccc(N3CCOCC3)nn2)c1	–	–	1µM	–	?
COc1ccc(-c2cn3cc(C(=O)NCc4ccc(F)c(F)c4)nc3s2)cc1	?	–	·	·	13µM
O=C(NCCC1=CCCCC1)c1cc2n(n1)CC(c1ccc3c(c1)OCO3)OC2 (centres undefined)	?	–	–	?	71µM
CC1=C[C@@H](CN2CCC[C@H]2CO)[C@H](C(C)C)C[C@H]1Cc1nnc(-c2ccc(N(C)C)cc2)o1	40µM	–	–	–	45µM
CC1(C)[C@H](Cc2cc(COc3ccccc3)on2)C[C@@H]1NC(=O)NCc1ccccc1	?	–	–	?	63.1µM
COc1ccc2nc([C@H]3CCN(C(C)C)C3)[nH]c2c1	–	–	22µM	?	–
O=C(NCC1Cn2cccc2CN1Cc1ccccc1)c1n[nH]c2ccccc12 (centres undefined)	?	–	14µM	–	?
c1ccc(-c2ccccc2Nc2cnc3ccc(-n4ccnc4)nn23)cc1	25µM	–	–	?	32µM
CN(c1ccccc1)c1cc(=O)c2ccnc(NCC3CCOCC3)c2o1	8.9µM	–	–	–	?
O=C(C1CCCN1C(=O)c1ccccc1F)N1CCC(c2nc3ccncc3[nH]2)CC1 (centres undefined)	–	–	·	·	–
COc1ccc(-c2cc(C(=O)NC3CCC3)c3cnn(C)c3n2)cc1	–	·	·	·	–

Assay outcomes: PubChem, National Center for Advancing Translational Sciences (NCATS)
